# Rows were chosen to be rich in hits. Some 9.4% of all compounds tested hit in one or more screens of this group.
# Rab9 promoter act = activates the Rab9 promoter; Potency, µM (series often up to 9.22 µM), without a hit: at the highest dose activation, negative = inhibition, most hits filed as activators; actives 2.8% (n = 320,000); Huh7 Rab9 promoter-luciferase reporter, luminescence, 24 h; note: % of control where 0% means no effect; nearly all actives have a fitted effect of over 60% in size
#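 Luciferase signal after 10 min detection reagent at ambient indicates Rab9 promoter upregulation; stably transfected Huh7 cells were treated 24 h with compound in DMSO at 37 °C, 5% CO2.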
# NPC1 prom act = activates the NPC1 promoter | Huh7 NPC1 promoter luciferase reporter, 24 h | Potency, µM (series often up to 9.22 µM), for the others: top-dose activation, actives largely listed as activators | actives 2.4% (n = 320,000) | AID 485313; note: % of control where 0% means no effect; nearly all actives have a fitted effect of over 60% in size
#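 Huh7 reporter cells (NPC1 promoter driving luciferase) are dosed with compound for 24 h at 37 °C, 5% CO2; luciferase detection reagent is then added and luminescence measured after 10 min at ambient temperature.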
# ELG1 DNA repair = inhibitors of ELG1-dependent DNA repair in HEK293T cells; AID 504467; HEK293T ELG1-luciferase reporter, luminescence, 16 h; DNA damage induced by 5-fluorouridine; Potency, µM (titrated, usually from 46.1 µM), for the others: top-dose activity change, negative = inhibition, usual class: inhibitors; actives 2.3% (n = 330,000); note: % is set by controls: 0 for no effect and ±100 for the full control effect; nearly all actives have a fitted effect of over 55% in size
#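 In this reporter screen, reduction of luminescence relative to DMSO vehicle indicated activity. Compounds and 5-fluorouridine were added together to 2,000 cells per well, incubated for 16 hr at 37 °C, then developed with ONE-Glo.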
# FLuc modulator = inhibits or activates purified firefly luciferase, miR-21 counter-screen | Potency, µM (series often up to 57.5 µM), for inactives: at the top dose activity change, negative = inhibition, usual class: inhibitors | P08659 | purified FLuc, Km substrates, luminescence inhibition | actives 6.9% (n = 360,000);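 note: plate controls were vehicle for no effect and reference inhibitor for full effect; nearly all actives have a fitted effect of over 55% in size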
# Target sequence (P08659 whole entry, looked up): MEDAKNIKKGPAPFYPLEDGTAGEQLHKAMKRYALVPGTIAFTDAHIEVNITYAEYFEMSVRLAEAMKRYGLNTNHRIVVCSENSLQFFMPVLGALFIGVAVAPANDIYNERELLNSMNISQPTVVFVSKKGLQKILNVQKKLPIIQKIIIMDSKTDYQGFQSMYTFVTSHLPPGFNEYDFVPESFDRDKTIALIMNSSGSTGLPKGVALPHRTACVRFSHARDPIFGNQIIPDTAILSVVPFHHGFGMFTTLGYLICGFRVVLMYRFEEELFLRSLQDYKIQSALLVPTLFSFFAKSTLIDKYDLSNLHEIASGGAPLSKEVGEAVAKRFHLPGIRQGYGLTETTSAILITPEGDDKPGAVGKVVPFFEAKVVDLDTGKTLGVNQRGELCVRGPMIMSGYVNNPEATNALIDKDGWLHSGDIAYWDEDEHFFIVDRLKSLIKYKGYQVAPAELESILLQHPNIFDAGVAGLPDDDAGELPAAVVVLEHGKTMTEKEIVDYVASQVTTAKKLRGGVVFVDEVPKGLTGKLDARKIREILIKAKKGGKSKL
#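 Purified P. pyralis luciferase (10nM final) with 10uM D-luciferin and 10uM ATP (Km levels) in 50mM Tris acetate pH 7.5, 10mM Mg acetate, 0.01% Tween-20, 0.05% BSA; qHTS 6-point titration, ~60 µM downward; luminescence read.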
# SMN2 splice enh = enhancers of SMN2 splice variant expression; HEK293 SMN2-luciferase splicing reporter, luminescence, 30-36 h; Potency, µM (highest dose often 46.1 µM), inactives show at the highest dose activity change, positive = activation, usual class: activators; actives 2.8% (n = 210,000); note: % of control where 0% means no effect; nearly all actives have a fitted effect of over 55% in size
#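 qHTS luciferase splicing reporter: luminescence rises when SMN2 exon 7 is included in transfected HEK293 cells. Compound exposure lasted 30-36 h at 37C, with 4.5 mM final sodium butyrate as control, followed by a ONE-Glo read.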
# ELG1 genotox = genotoxicity induction in ELG1-luciferase HEK293T cells; actives 1.3% (n = 330,000); HEK293T ELG1-luciferase reporter, luminescence, 16 h; Potency, µM (series often up to 46 µM), without a hit: at the highest dose activity change, positive = activation, hits mostly activators; note: % of control where 0% means no effect; nearly all actives have a fitted effect of over 60% in size
#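 Quantitative HTS format in 1536-well plates. HEK293T ELG1-luciferase reporter cells receive test compound and are incubated 16 hr at 37 °C, 5% CO2; ONE-Glo added, 30 min room temperature, then luminescence read.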
# Active calls of the source: *; ? = inconclusive; / = not tested or not shown; [ ] = dose if it differs, or a comment. Calls come from the whole dose curve; as a rule, active = well fitted curve in the direction sought with a large enough effect; inconclusive = small, poorly fitted or top-dose-only effect, or another doubt; inactive = no such curve, though single readings can be large; an effect the other way counts as inactive or inconclusive. Potency is the fitted concentration of half-maximal effect.
SMILES,Rab9 promoter act,NPC1 prom act,ELG1 DNA repair,FLuc modulator,SMN2 splice enh,ELG1 genotox
COc1ccc(CNC(=O)COC(=O)c2n[nH]c3ccccc23)cc1OC,-2%,-4%,16µM*,5%,-54%,-10%
CC(=O)c1sc(NC(=O)c2ccc(F)c(S(=O)(=O)N3CCOCC3)c2)nc1C,0%,-1%,23%,19µM*,/,0%
CCCN1CCN(C(=S)Nc2ccc(SC(F)F)cc2)CC1,6%,-2%,-10%,13µM*,-19%,1%
COc1ccc(CCNC(=S)N2CCC(Cc3ccccc3)CC2)cc1OC,-31%,-17%,9.2µM*,-2%,-37%,-6%
COC(=O)[C@@H](c1ccccc1Cl)N1CCc2sccc2C1,/,/,/,/,-9%,/
O=C(COc1ccc([N+](=O)[O-])cc1)Nc1cccc2cccnc12,/,/,/,0%,-4%,/
CCOc1ccc(-c2nnc(SCC(=O)N3CCNC3=O)o2)cc1,2µM*,2µM*,?,5.4µM*,/,?
O=C(/C=C/Nc1ccc(Br)cn1)c1cccc(OC(F)F)c1,2.2µM*,2.8µM*,?,2.7µM*,/,?
Oc1c(Cl)cc(Cl)c2cccnc12,0%,-9%,2.3µM*,?,-65%,?
CCOc1ccc(NC(=O)CC2C(=O)N(c3ccc(C)cc3)C(=O)N2CCC2=CCCCC2)cc1 (stereo not given),/,/,/,-1%,19%,/
O=C(NNc1c([N+](=O)[O-])cc(C(F)(F)F)cc1[N+](=O)[O-])c1ccco1,-1%,-2%,18µM*,?,/,-21%
Cc1ccc(CNC(=O)COc2ccc(C)nc2[N+](=O)[O-])cc1,0%,-1%,3%,-2%,5%,6%
O=C(NCCSc1ccccc1)c1cncc(Br)c1,?,?,?,21µM*,?,15µM*
CCOC(=O)C1=C(C)NC(=O)N[C@@H]1c1coc2cc(C)cc(C)c2c1=O,/,/,/,/,0%[9.22 µM],/
Cc1nc(SCC(=O)Nc2nc3ccccc3s2)c(C#N)c(C)c1C,-48%,-26%,5.2µM*,2.1µM*,-102%,-12%
COC(=O)c1ccccc1NC(=O)c1cc(-c2ccco2)on1,?,24%,-6%,-2%,/,4%
CCN(C(=O)Cn1c(C(=O)OC)cc2sc(Cl)cc21)c1cccc(C)c1,/,/,/,-1%,1%,/
Cc1cc(=O)[nH]c(SCCCOc2ccccc2Cl)n1,1%,12%,3%,24µM*,-3%,-7%
CC(C)(C)c1ccc(C(=O)COC(=O)CN2C(=O)NC3(CCCC3)C2=O)cc1,0%,-3%,10%,8.5µM*,/,5%
COc1cccc(C2=NS(=O)(=O)N(C)C(C(=O)Nc3cccc(O)c3)=C2)c1,/,/,/,1%,/,/
Cc1ccc(NC(=O)CN2CCN(Cc3ccccc3)CC2)c(Br)c1,4%,1%,21µM*,3%,/,-2%
CC(/C=N/n1c(-c2ccccc2)n[nH]c1=S)=C\c1ccco1,-3%,-1%,5%,-2%,8%,0%
CCOC(=O)CSc1nc2cc3c(cc2cc1C#N)OCCO3,?,2µM*,?,?,5.6µM*,6.5µM*
O=S(=O)(/N=C(/NC(=S)Nc1ccccc1)c1ccccc1)c1ccc(Cl)cc1,27%,22%,?,24µM*,/,?
Cc1cccc(N(C)C(=O)CN(C)S(=O)(=O)c2ccc3[nH]c4c(c3c2)CCCC4)c1,/,/,/,-19%,/,/
SMILES,Rab9 promoter act,NPC1 prom act,ELG1 DNA repair,FLuc modulator,SMN2 splice enh,ELG1 genotox
CCOc1ccc2nc(NC(=O)CN3CCOCC3)sc2c1,7%,7%,?,-18%,29%,?
COc1ccc(NC(=O)C2CCCN2S(=O)(=O)c2ccc3c(c2)CCCC(=O)N3)cc1Cl (stereo not given),/,/,/,-1%,/,/
CCOc1ccc(NC(=O)CSc2nnc(CC)c(CC)n2)cc1,/,/,/,-9%,/,/
O=S(=O)(c1ccc(Br)cc1)c1nc(-c2ccco2)oc1SCc1ccccc1F,/,/,/,-7%,-13%,/
COC(=O)c1ccccc1O,/,/,/,/,2%,/
COC(=O)c1sccc1S(=O)(=O)N(CC(=O)NCc1ccc(F)cc1)c1ccc(Cl)cc1,/,/,/,-12%,/,/
Cc1ccc2nc(-c3ccccc3)cc(C(=O)NCC3CCCO3)c2c1 (stereo not given),1%,-1%,-2%,5.4µM*,/,-8%
C=C1CCC[C@]2(C)C[C@H]3OC(=O)[C@H](CNCCc4ccccc4OC)C3CC12 (stereo not given in full),/,/,/,/,10%,/
COc1ccc(NC(=O)N2CCc3nc(COc4ccccc4)c4c(c3C2)CO[C@@H](C)C4)cc1,/,/,/,/,3%[9.22 µM],/
CCOc1ccc2c(c1)c(=O)c(C(=O)c1ccc(CC)cc1)cn2CC(=O)Nc1cccc(Cl)c1,/,/,/,-3%,-5%,/
O=C(Nc1ccccc1C(=O)O)c1ccc(NC(=O)C2CC2)cc1,0%,1%,25%,0%,/,-11%
S=c1[nH]nc(-c2ccco2)n1/N=C/C(Cl)=C/c1ccccc1,1.6µM*,3.5µM*,?,?,/,?
CCCN1CCN(CCCNC(=O)c2ccc3c(c2)sc2nc(-c4ccc(OC)cc4)cn23)CC1,/,/,/,-5%,/,/
COC(=O)c1cc2oc3ccccc3c2n1CC(=O)Nc1ccc(C)cc1C,/,/,/,-8%,0%,/
CC(C)N1C(=O)C(O)(c2c[nH]c3ccccc23)c2ccccc21 (stereo not given),/,/,/,-6%,-17%,/
O=C(NC1CCCCC1)N1CCc2ccccc21,?,?,?,19µM*,13µM*,15µM*
CC(C)=CC(=O)Nc1ccc2c(c1)OCO2,/,/,/,11µM*,11µM*,/
Cc1ccc(C(=O)/C=C/Nc2ccc([N+](=O)[O-])cc2Br)cc1,0.45µM*,0.45µM*,?,0.34µM*,?,?
COc1ccc2c(c1)c(/C=N/Nc1ccc(C(=O)O)cc1)c(C)n2C,23%,?,?,4.8µM*,/,?
CCCCC/C=C\C\C=C/C=C/C=C/[C@@H](SCC(NC(C)=O)C(=O)O)[C@@H](O)CCCC(=O)O (stereo not given in full),/,/,/,/,-2%,/
COc1ccc(/C=N\Nc2ncc(F)c(N3CCOCC3)n2)cc1OC,12%,-2%,18µM*,11µM*,/,-8%
CCOC(=O)c1cc(-c2ccc(C)cc2)nc2nc(SC)[nH]c(=O)c12,-1%,-2%,1%,4.8µM*,6%,-1%
CCOC(=O)c1cc(-c2ccc(OC)cc2)n(CCC(=O)Nc2ccccc2OC)c1C,/,/,/,-8%,/,/
Nc1nc(CSc2ncn(-c3ccccc3)n2)cs1,1.3µM*,2µM*,?,11µM*,16µM*,?

# Source: PubChem
